The text below walks through data of the supplement of paper PMC7156485.
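Throughout, for H1.0 immunofluorescence intensity relative to DMSO: TDF is a line of transformed human dermal fibroblasts of mesenchymal origin.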
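Throughout, for cell number relative to DMSO: TDF denotes transformed human dermal fibroblasts of mesenchymal origin.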

In the first assay the test system is TDF. Nature of the assay: cell number relative to DMSO (% of DMSO); higher = more cells (less growth inhibition / toxicity). The conditions noted are these: concentration: 10 µM; 24 h. The procedure, abridged:
(§1)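 H1.0 nuclear intensity or cell number is stated as percent of the plate control, based on the median of replicates, and HCC1569 values were smoothed for positional effects. These came from HCC1569 and TDF cells treated with compounds at 10 µM for 24 h at 37 °C in triplicate, then fixed in 3.7% formaldehyde and stained with a rabbit anti-H1.0 antibody, an AlexaFluor 647 secondary and DAPI.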
Molecule `O=c1oc2c(O)c(O)cc3c(=O)oc4c(O)c(O)cc1c4c23` [Ellagic acid] had a cell number of 106.
For `CC1CCN(C(=O)CC#N)CC1N(C)c1ncnc2[nH]ccc12` (stereo not drawn) [Tasocitinib], the cell number came out at 110.
On the same count and under the same terms, under `O.O=c1c(O)c(-c2ccc(O)cc2O)oc2cc(O)cc(O)c12` stands 94.5; under `O=c1nc[nH]c2c1ncn2C1CCC(CO)O1` (stereo not drawn) [Didanosine], 98.9.
On the same count and under the same terms, the value for `O=C1NC(=O)C(=Cc2ccc3c(c2)OC(F)(F)O3)S1` [PI 3-KbInhibitor II] was 96.8; that for `O=c1cc(-c2ccc(O)c(O)c2)oc2cc(O)c(C3OC(CO)C(O)C(O)C3O)c(O)c12` (stereo not drawn) [Homoorientin] was 96.2; that for `[N-]=[N+]=Nc1ccc(C(=O)CSCC(NC(=O)CCC(N)C(=O)O)C(=O)NCC(=O)O)cc1` (stereo not drawn) [S-(p-Azidophenacyl)glutathione] was 105.
The molecule `COc1ccc(-c2cc(C(O)C3CCCCN3)c3ccccc3n2)cc1.Cl.Cl` (stereo not drawn) gave a cell number of 24.8.

Another assay concerns TDF. Nature of the assay: H1.0 immunofluorescence intensity relative to DMSO (% of DMSO); higher = stronger H1.0 induction, active = 120 or more. As to conditions: concentration: 10 µM; 24 h. In outline:
as §1
`COC1=CC(=O)CC(C)C12Oc1c(Cl)c(OC)cc(OC)c1C2=O` (single isomer, unassigned; (+)) [(+)-Griseofulvin]: the H1.0 immunofluorescence intensity is 99.2 (inactive).
Consider `S=C([S-])OC1CC2CC1C1CCCC21.[K+]` [D-609 potassium], for which the H1.0 immunofluorescence intensity is 95.2 (inactive).
The same measure, in the same setting: the value for `Cc1ccccc1/N=N/c1ccc(NC(=O)c2ccnn2C)c(C)c1` was 98.5 (inactive).
With `S=C([S-])OC1CC2CC1C1CCCC21.[K+]` (stereo not drawn), the H1.0 immunofluorescence intensity was 90.2 (inactive).
`N[C@@H](CCCC(=O)O)C(=O)O` [L-2-aminoadipic acid]: the H1.0 immunofluorescence intensity is 99.8 (inactive).
Turning to `CCc1ccc(CCOc2ccc(CC3SC(=O)NC3=O)cc2)nc1` (stereo not drawn) [Pioglitazone], the H1.0 immunofluorescence intensity was 94.2 (inactive).
As for `OC[C@H]1NC[C@@H](O)[C@@H]1O` [1,4-Dideoxy-1,4-imino-D-arabinitol], the H1.0 immunofluorescence intensity was 88.6 (inactive).
`CC1=CC(=O)C2=C(C)CCC3C(C)C(=O)OC3C12` (stereo not drawn) [Leucomisine]: the H1.0 immunofluorescence intensity is 96.5 (inactive).
On to `C#CC(N)CCC(=O)O` (stereo not drawn) [gamma-Acetylinic GABA], for which the H1.0 immunofluorescence intensity is 93.2 (inactive).
Regarding `COc1ccc(C2Sc3ccccc3N(CCN(C)C)C(=O)C2OC(C)=O)cc1.Cl` (stereo not drawn) [Diltiazem hydrochloride], the H1.0 immunofluorescence intensity is 93 (inactive).
For the molecule `COC(=O)C1=C(C)NC(C)=C(C(=O)OCCN(C)Cc2ccccc2)C1c1cccc([N+](=O)[O-])c1.Cl` (stereo not drawn) [Nicardipine hydrochloride], the H1.0 immunofluorescence intensity is 99.2 (inactive).
As to `Nc1nc2ccccc2c2ccccc12` [6-phenanthridinamine], the H1.0 immunofluorescence intensity is 97.8 (inactive).
Regarding `Cc1ncc([N+](=O)[O-])n1CCO` [Metronidazole], the H1.0 immunofluorescence intensity is 99.3 (inactive).
Consider `Cc1ccc(-c2ncc(Cl)cc2-c2ccc(S(C)(=O)=O)cc2)cn1` [Etoricoxib], for which the H1.0 immunofluorescence intensity is 101 (inactive).
Turning to `CCN1C(=O)C=CC1=O` [N-Ethylmaleimide], the H1.0 immunofluorescence intensity is 96.6 (inactive).
Consider `CCCCCCCCCCCCCC(=O)O` [Tetradecanoic acid], for which the H1.0 immunofluorescence intensity was 97.8 (inactive).
As to `N=C(N)c1ccc(OCCCCCOc2ccc(C(=N)N)cc2)cc1.O=S([O-])OCCO.O=S([O-])OCCO` [Pentamidine isethionate], the H1.0 immunofluorescence intensity is 103 (inactive).
Consider `O=C(O)CO.[NH2-].[NH2-].[Pt+2]` [Nedaplatin], for which the H1.0 immunofluorescence intensity is 96.9 (inactive).
In the case of `CN1CCN(c2c(F)cc3c(=O)c(C(=O)O)cn4c3c2SCC4)CC1` [Rufloxacin], the H1.0 immunofluorescence intensity is 100 (inactive).
`Cl.Cl.NCCNc1ncc(C(N)=O)c(Nc2cccc(C(F)(F)F)c2)n1.O.O` [Syk Inhibitor II]: the H1.0 immunofluorescence intensity is 88.2 (inactive).
In the case of `CCCCCCCCCCCCCCCC(=O)NCCc1ccc(O)c(O)c1` [Palmitoyl dopamine], the H1.0 immunofluorescence intensity is 101 (inactive).
Take `CCCCCC=CCC=CCC=CCCCCCCC(=O)OC(COCCCCCCCCCCCCCCCC)COP(=O)([O-])OCC[N+](C)(C)C` (stereo not drawn): the H1.0 immunofluorescence intensity is 96.6 (inactive).
Same read-out and setting: under `COc1c2c(nc3ccccc13)OC(C(C)(O)CO)C2` (stereo not drawn) [Dubinidine] stands 96.1 (inactive); under `CNC(=O)C1OC(n2cnc3c(NCc4ccc(N)cc4)ncnc32)C(O)C1O` (stereo not drawn), 93.8 (inactive); under `CN(C(Cc1ccc(OS(=O)(=O)c2cccc3cnccc23)cc1)C(=O)N1CCN(c2ccccc2)CC1)S(=O)(=O)c1cccc2cnccc12` (stereo not drawn), 113 (inactive).
Regarding `O=C(O)c1cc(N(Cc2ccccc2O)Cc2ccccc2O)ccc1O` [Lavendustin B], the H1.0 immunofluorescence intensity was 94.5 (inactive).
Consider `COC(=O)CCc1ccc(OCC(O)CNC(C)C)cc1` (stereo not drawn) [Esmolol], for which the H1.0 immunofluorescence intensity is 101 (inactive).
On the same count and under the same terms, the value for `Clc1ccc2c(c1)CCc1cccnc1C2=C1CCNCC1` [Desloratadine] was 109 (inactive).
Still for that read-out and setting: the value for `CC(=O)N1CCN(c2ccc(OCC3COC(Cn4ccnc4)(c4ccc(Cl)cc4Cl)O3)cc2)CC1` (stereo not drawn) [Ketoconazole] was 101 (inactive); that for `Nc1nccc2c1ncn2C1OC(CO)C(O)C1O` (stereo not drawn) [3-deazaadenosine] was 93.7 (inactive).
Turning to `CN(C)CCN1C(=O)c2ccccc2N(C)c2ccccc21` [Dibenzepine], the H1.0 immunofluorescence intensity is 97.7 (inactive).
As to `COc1ccc2cc1Oc1ccc(cc1)CC1c3cc(c(OC)cc3CCN1C)Oc1c(OC)c(OC)c(OC)c3c1C(C2)N(C)CC3` (stereo not drawn) [Hernandezine], the H1.0 immunofluorescence intensity is 106 (inactive).
On to `O=c1oc2c(O)c(O)cc3c(=O)oc4c(O)c(O)cc1c4c23` [Ellagic acid], for which the H1.0 immunofluorescence intensity was 102 (inactive).
Same read-out and setting: under `CC1CCN(C(=O)CC#N)CC1N(C)c1ncnc2[nH]ccc12` (stereo not drawn) [Tasocitinib] stands 89.1 (inactive); under `O.O=c1c(O)c(-c2ccc(O)cc2O)oc2cc(O)cc(O)c12`, 100 (inactive).
Turning to `O=c1nc[nH]c2c1ncn2C1CCC(CO)O1` (stereo not drawn) [Didanosine], the H1.0 immunofluorescence intensity was 95.7 (inactive).
As for `O=C1NC(=O)C(=Cc2ccc3c(c2)OC(F)(F)O3)S1` [PI 3-KbInhibitor II], the H1.0 immunofluorescence intensity is 103 (inactive).
Regarding `O=c1cc(-c2ccc(O)c(O)c2)oc2cc(O)c(C3OC(CO)C(O)C(O)C3O)c(O)c12` (stereo not drawn) [Homoorientin], the H1.0 immunofluorescence intensity was 100 (inactive).
Consider `[N-]=[N+]=Nc1ccc(C(=O)CSCC(NC(=O)CCC(N)C(=O)O)C(=O)NCC(=O)O)cc1` (stereo not drawn) [S-(p-Azidophenacyl)glutathione], for which the H1.0 immunofluorescence intensity was 95.5 (inactive).
As for `COc1ccc(-c2cc(C(O)C3CCCCN3)c3ccccc3n2)cc1.Cl.Cl` (stereo not drawn), the H1.0 immunofluorescence intensity was 169 (active).
